The values below come from PubChem BioAssay AID485275 (NMMLSC, 2010).

The structures appear in SMILES notation. Out of some 330,000 compounds screened, about 1,400 (0.42%) were called active. This is one part of a sample in which actives are shown more often than they occur. Unmarked numbers belong to inactive results.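 Rule for the calls: active = plate passing quality check with inhibition over a set limit, or well fluorescence over plate mean plus 4 SD; inactive = the rest.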

The nature of the assay: inhibitors of Candida efflux pumps in yeast, primary screen, S. cerevisiae, Nile Red, multiplex (AID 485275).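 Note: Nile Red retained in pooled yeast measured as flow cytometry median fluorescence; 0% = buffer negative control and 100% = Enniatin B positive control; higher means more Nile Red kept so more efflux inhibition.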 The following applies: S. cerevisiae Candida pump triplex, at 10 µM, hits give high values.
On to `COCCNC(=O)c1ccc2c(c1)ncn2-c1ccc(C)c(Cl)c1`, for which the inhibition is 0.09%.
In the case of `COc1cccc(CNS(=O)(=O)c2csc(C(N)=O)c2)c1`, the inhibition is -0.01%.
For `O=C(COC(=O)Cn1cnc2ccccc2c1=O)NCc1ccccc1Cl` the value was 0.17%.
The same measure for `C/C(N)=C(/C#N)C(=O)COC(=O)c1cc(-c2ccc(C)cc2)nc2ccccc12`: -0.3%; for `O=C(Cn1c(COc2ccccc2)nc2ccccc21)Nc1cc(Cl)c(Cl)cc1Cl`: 0.72% (active).
Take `Cc1ccc(S(=O)(=O)N2CC(C)N(S(C)(=O)=O)C2)cc1` (centres undefined): the inhibition was -0.07%.
The same measure for `CCc1ccc(OCC(=O)OCC(=O)c2c(N)n(C)c(=O)n(C)c2=O)cc1`: -0.05%.
The same measure for `COc1ccccc1/C=C/C=N/n1c(-c2ccc(Cl)cc2Cl)n[nH]c1=S`: 0.42% (active).
`Cc1ccc(N=C2NC(=O)/C(=C/C=C/c3ccco3)S2)cc1C`: the inhibition is 2.76% (active).
For `CCN(CC)CCn1c2c(c(SCC(=O)Nc3ccc(C(C)C)cc3)nc1=O)CCC2` the value was -0.06%; for `CC(C)Cn1c(N)c(C(=O)COC(=O)C2CCCN2C(=O)c2cccs2)c(=O)n(C)c1=O` (centres undefined), 0.07%; for `COc1ccccc1CNC(=O)C1CCN(S(=O)(=O)c2ccc3c(c2)CC(C)N3C(=O)C2CC2)CC1` (centres undefined), 0.09%.
For `Cc1ccc(-c2nn(-c3ccc(F)cc3)cc2C(=O)NCC(c2cccs2)N2CCOCC2)cc1` (centres undefined) the value was 0.02%; for `O=C(O)c1ccccc1-c1ccccc1C(=O)Nc1ccccc1Br`, -0.16%; for `COc1ccc(C(=O)C2CCCN(Cc3ccc4nonc4c3)C2)c(C)c1` (centres undefined), 0.05%.
For `Cn1nc(C(C)(C)C)c(NC(=O)c2sccc2Cl)c1C(C)(C)C` the value was 0.22%; for `Cc1csc(NC(=O)c2ccc(-c3ccc(Cl)cc3Cl)o2)n1`, 16.6% (active); for `CCOC(=O)N1CCN(S(=O)(=O)c2ccc(C(=O)Nc3ccc(F)cc3F)cc2)CC1`, -0.12%.
For `CCCCN(C(=O)C(CCSC)N1C(=O)c2ccccc2C1=O)c1c(N)n(CCC)c(=O)[nH]c1=O` (centres undefined), the inhibition was -0.17%.
The same measure for `O=C(Cc1ccccc1)NCC1OCCc2ccccc21` (centres undefined): 0.87% (active); for `COc1ccccc1/C=N/N1CCN(Cc2ccccc2Cl)CC1`: -0.11%; for `Cc1ccc(CN2CCN(Cc3cccc(C)n3)CC2CCO)cc1` (centres undefined): -0.07%.
For `C=CCC[C@H](Cc1ccc(F)cc1)C(=O)OC[C@H](C)NC(=O)[C@H](CC=C)CC(=O)N(CCO)Cc1ccccc1` the value was -0.16%; for `COc1ccc(-n2nnc3c(=O)n(CC(=O)N4CCC(Cc5ccccc5)CC4)cnc32)cc1`, 0.1%; for `COc1cccc(OC)c1C(=O)Nc1sc2c(c1C(N)=O)CCCC2`, -0.23%.
The same measure for `O=C(CNC(=O)c1ccc(-c2ccccc2)cc1)OCc1ccc(Cl)cc1`: 17.2% (active); for `CC(=O)Nc1ccc(S(=O)(=O)N2CCC(C(=O)NC3CC3)CC2)cc1`: -0.06%.
For the compound `COc1cccc(N(CC(=O)NC2CCCC2)C(=O)Cn2nnc(-c3ccc(C)o3)n2)c1`, the inhibition was -0.2%.
For `CCc1ccc(NC(=O)Cn2ncn3c(cc4ccccc43)c2=O)cc1` the value was 0.97% (active).
The same measure for `N#C/C(=C/c1ccc(N2CCCCC2)o1)C(=O)NCCc1c[nH]c2ccccc12`: -0.28%.
The same measure for `CCOC(=O)c1[nH]ncc1CN1CCCC(C(=O)c2ccc(OC)cc2C)C1` (centres undefined): 0.25%; for `O=C(CCCCCn1c(=O)[nH]c2ccccc2c1=O)NCCc1c[nH]c2ccccc12`: 0.52% (active); for `COc1ccc(Cc2nnc(SCC(=O)Nc3ccc(C)c(C)c3)o2)cc1OC`: -0.04%.
Consider `CCCCN1C(=O)/C(=C2/C=CC=CN2C)SC1=S`, for which the inhibition was 0.04%.
For `Cc1c(CCOC(=O)c2cc([N+](=O)[O-])ccc2Cl)sc[n+]1CCCCS(=O)(=O)[O-]` the value was 0.04%; for `COC(=O)c1ccc2c(c1)S(=O)(=O)NC(=NCCCN1CCOCC1)S2`, 0%; for `CCOC(=O)C1CCN(C(=O)CN2C(=O)NC(C)(c3ccc4cc(OC)ccc4c3)C2=O)CC1` (centres undefined), -0.03%.
The same measure for `CCN(CC)CC(=O)Nc1nn(-c2ccccc2)nc1C(N)=O`: 0.02%.
For `CC(C)C(=O)N1CCC2(CC1)Oc1ccc(F)cc1C(=O)C21CC(c2ccccc2)=NO1` (centres undefined) the value was 78.3% (active); for `O=C1CCN(CCc2ccccc2)CCN1CCOc1ccccc1`, -0.09%; for `CCn1c(SCC(=O)N/N=C/c2ccccc2OCC(=O)O)nnc1-c1ccc(C(C)(C)C)cc1`, 0.05%.
`Cc1ccc2[nH]c(=O)c(CN3CCCCC3)c(-c3ccccc3)c2c1`: the inhibition is 0.13%.
As to `COc1cc(NC(=O)c2ccc3c(c2)OCO3)ccc1NC(=O)c1cccs1`, the inhibition was -0.1%.
For `Fc1ccccc1/C=N/n1c(-c2cccnc2)n[nH]c1=S`, the inhibition was -0.01%.
For `O=C(CN(c1cccc(Cl)c1)S(=O)(=O)c1ccccc1)NN=C1CCCC1` the value was 0.07%.
The same measure for `NC(=O)c1oc2ccccc2c1NC(=O)Cc1ccccc1`: 0.32%.
Take `COc1cc(C(=O)NCc2ccc(-n3cccc3)cc2)cc(OC)c1OC`: the inhibition was 0.13%.
For `CC(C)(C)C1CCC(=NNC(=O)c2cc(-c3ccccc3)n[nH]2)CC1` (centres undefined) the value was 0.31%; for `Cc1cc(C)c2[nH]c(=O)c(C(c3nnnn3Cc3ccc4c(c3)OCO4)N3CCCC3)cc2c1` (centres undefined), 1.06% (active); for `O=C(NC1CCCC1)C(=O)c1c[nH]c2ccccc12`, -0.55%.
The same measure for `Cc1ccc(CS(=O)(=O)CCC(=O)NCc2ccc(F)cc2)cc1`: 0.01%.
The same measure for `NC(=O)c1cc(S(=O)(=O)NCCCc2ccco2)cs1`: -0.02%.
`Cc1oc2cc3oc(=O)ccc3cc2c1C`: the inhibition is 2.16% (active).
The same measure for `COCC(C)NC(=O)c1ccc(-n2nc(C(F)(F)F)cc2-c2cccs2)cc1` (centres undefined): -0.07%.
For `Cc1ccc(Cn2c(C)nc3c(c2=O)c2nc4ccccc4nc2n3Cc2ccco2)cc1` the value was 0.94% (active).
The same measure for `Cc1cccc(N2CCN(C(=O)CCS(=O)(=O)c3ccc4c(c3)NC(=O)C(C)S4)CC2)c1C` (centres undefined): -0.07%; for `Cc1ccc(NC(=O)c2ccc(Cl)nc2)cc1S(=O)(=O)N1CCOCC1`: 0.15%.
For the compound `O=C(NN1C(=O)C2C3C=CC(O3)C2C1=O)c1ccncc1` (centres undefined), the inhibition was 0.07%.
`CCCn1nc(C(=O)NNC(=O)CCOc2ccccc2OCC)c2ccccc2c1=O`: the inhibition was -0.08%.
The same measure for `CC1CCCCC1NC(=O)c1cn(C)c2ccc(S(=O)(=O)N3CCOCC3)cc2c1=O` (centres undefined): -0.14%; for `O=C(NCCC1CCCCN1S(=O)(=O)c1cccs1)C(=O)Nc1ccc(F)cc1F` (centres undefined): 0.02%.
Take `CSc1cccc(NC(=O)C2CCCN2S(=O)(=O)c2ccc3c(c2)CCC(=O)N3)c1` (centres undefined): the inhibition is 0.16%.
For `COC(=O)/C(=C1\Oc2ccc(C(C)(C)C)cc2S1)C(F)(F)F` the value was -0.15%.
With `CCn1cc(C(=O)N2CC(C)CC(C)C2)c(=O)c2cc(S(=O)(=O)N3CCCC3)ccc21` (centres undefined), the inhibition is 0.08%.
Consider `O=S(=O)(NCC1OCCc2ccccc21)c1ccccc1` (centres undefined), for which the inhibition is -0.08%.
For `C=CCNC(=O)c1sc(SC)cc1-c1ccc(Cl)cc1` the value was -0.08%.
For `[2H]C(CCOS(N)(=O)=O)c1ccccc1` (centres undefined) the value was -0.09%; for `Nc1nnc(C2CCCC2)s1`, 0.48%.
For `Cc1c(CCOC(=O)CC23CC4CC(CC(C)(C4)C2)C3)sc[n+]1Cc1ccc([N+](=O)[O-])cc1` the value was 0.61% (active).
Consider `CC(=O)Nc1ccc(/C(C)=N/NC(=O)CN(c2ccccc2Br)S(C)(=O)=O)cc1`, for which the inhibition is 0.36%.
For `O=C(CCN1C(=O)C2C3C=CC(C3)C2C1=O)Oc1ccc2ccccc2c1` (centres undefined) the value was 0.01%.
For `CCn1c(SC(C)C(=O)Nc2ccc(N3CCOCC3)cc2)nnc1-c1ccco1` (centres undefined) the value was 0.21%.
On to `c1cnc(Nc2nc(-c3ccc4ccccc4c3)cs2)nc1`, for which the inhibition was 0.79% (active).
The same measure for `CC1CC(C)CN(CCCNC(=O)Cn2ncc3c([nH]c4ccccc43)c2=O)C1` (centres undefined): 0.29%; for `CSCC(NS(=O)(=O)c1ccc(C)cc1)C(=O)O` (centres undefined): -0.01%; for `O=C(NCc1ccc2c(c1)OCO2)c1cc(F)c(F)cc1Cl`: 0.18%.
The same measure for `COc1ccc(C2(C)NC(=O)N(CC(=O)c3ccc4c(c3)OCO4)C2=O)cc1` (centres undefined): 0.11%; for `COc1ccc(C2/C(=C(/O)c3ccc4c(c3)CC(C)O4)C(=O)C(=O)N2Cc2ccncc2)cc1` (centres undefined): 0.59%.
For `O=C(Cc1ccc(Br)cc1)N1CCN(c2ccccn2)CC1` the value was 11.1% (active).
As for `CN1CCN(S(=O)(=O)c2ccc(NC(=S)NC(=O)C3CC3)cc2)CC1`, the inhibition was 10.2% (active).
The same measure for `C[C@@H]1NC(=O)c2cc([N+](=O)[O-])cc(F)c2NCCC[C@@H](C(N)=O)NC(=O)[C@H](CC(N)=O)NC1=O`: -0.03%; for `O=C(CN1C2CCC1CC(NC(=O)C1CC1)C2)NCc1ccccc1` (centres undefined): -0.03%.
`CC(C)c1ccc2oc(=O)cc(CN3CCN(Cc4ccccc4)CC3)c2c1`: the inhibition is -0.11%.
For `CC1CCCCC1NC(=O)Cn1c(=O)cnc2ccccc21` (centres undefined), the inhibition was -0.23%.
The same measure for `Cc1nn(C)cc1C(=O)Nc1ccccc1Br`: 6.48% (active); for `O=C(NC(=S)Nc1ccc2oc(=O)ccc2c1)c1ccc(-c2cccc(Cl)c2Cl)o1`: 0.12%.
For the compound `Cc1nc2sc(C(c3ccco3)N3CCC4(CC3)OCCO4)c(O)n2n1` (centres undefined), the inhibition is -0.06%.
The same measure for `O=c1oc2ccccc2c(NC2CCCCC2)c1NS(=O)(=O)c1ccc(Cl)cc1`: -0.01%; for `Cc1ccc(/C=C(\C#N)C(=O)Nc2cccc3ncccc23)o1`: 6.65% (active).
For `O=C(NCCCCc1ccccc1)C1CC(c2ccc([N+](=O)[O-])cc2)=NO1` (centres undefined) the value was 0.02%.
As to `COc1ccc(CNc2ccc3c(c2)CCC3)cc1OC`, the inhibition was 0%.
The same measure for `CC[C@]1(C(=O)OC)[C@H]2C(=O)N(Cc3ccccc3)C(=O)[C@H]2[C@H]2CN=C(SCc3ccc(Cl)cc3)N21`: 0.03%; for `O=C1CC2(CCN(C(=O)COc3ccc(F)cc3)CC2)Oc2ccccc21`: -0.44%.
The same measure for `CCC1(CC)NC(=O)N(CC(=O)OCC(=O)NC(=O)c2ccccc2)C1=O`: 0.07%.
For `O=C(O)CCCCCCCCCC[n+]1ccccc1`, the inhibition is 0.3%.
`CCn1c(SCC(=O)NC2CC2)nnc1-c1ccccn1`: the inhibition was -0.04%.
The same measure for `CCCc1ccc(OCC(O)CN2CCN(C(=O)OCC)CC2)cc1` (centres undefined): 0.15%; for `O=C(NCC1CCCO1)c1ccccc1-c1nc(-c2ccccc2Cl)no1` (centres undefined): -0.05%; for `COc1ccc(C(=O)NC(=S)Nc2ccc(N3CCCC3)cc2)cc1OC`: 6.65% (active).
For `Cc1ccc(NC(=O)CSc2nnc(COc3ccccc3C)o2)cc1` the value was -0.17%; for `N#Cc1ccc(CN2CCN(CC(=O)Nc3ccccc3C(=O)NC3CC3)CC2)cc1`, 0.14%; for `CC(C)N(c1ccccc1)c1ncnc(NCCC(=O)O)c1[N+](=O)[O-]`, 0.29%.
The same measure for `CC(=C/c1ccccc1)/C=N/NC(=O)c1cc(C)oc1C`: 0.06%; for `Cc1cc(C)cc(NC(=O)C(OC(=O)c2ccc(O)cc2)c2ccccc2)c1` (centres undefined): 0.91% (active); for `O=C(NCc1ccncc1)C(=O)NCC1OCCN1S(=O)(=O)c1ccc(Br)cc1` (centres undefined): 0.06%.
With `Cc1ccc(C(=O)Nc2ccc(NC(=O)c3cccs3)cc2)c(C)c1`, the inhibition was 0.18%.
For `Cc1cc(C(=O)NNC(=O)c2cccc(S(=O)(=O)N3CCOCC3)c2)c2ccccc2n1` the value was 0%; for `O=C(CN1C(=O)c2cccnc2Oc2ccc(Cl)cc21)NCCc1ccccc1`, -0.23%; for `C/C(=C\c1ccco1)CN1CCC(N2CCC(C(=O)N3CCOCC3)CC2)CC1`, -0.13%.

Usually inhibition stands for the relative decrease from the control value, in per cent.
